Assay outcomes deposited in PubChem BioAssay by several laboratories.
TMEM16A inh – blocks the mouse calcium-activated chloride channel TMEM16A. normalized B-score (activity score, 25-100; higher = stronger inhibition) at 10 µM. HEK293 TMEM16A/YFP iodide influx fluorescence, ionomycin. actives 1.2% (n = 310,000). AID 588511;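 active = ratio plate-corrected score three or more library SD toward inhibition, starting fluorescence score within five deviations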;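 note: score derived from kinetic fluorescence span divided by baseline fluorescence per well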
Target sequence (Q8BHY3 whole entry, looked up): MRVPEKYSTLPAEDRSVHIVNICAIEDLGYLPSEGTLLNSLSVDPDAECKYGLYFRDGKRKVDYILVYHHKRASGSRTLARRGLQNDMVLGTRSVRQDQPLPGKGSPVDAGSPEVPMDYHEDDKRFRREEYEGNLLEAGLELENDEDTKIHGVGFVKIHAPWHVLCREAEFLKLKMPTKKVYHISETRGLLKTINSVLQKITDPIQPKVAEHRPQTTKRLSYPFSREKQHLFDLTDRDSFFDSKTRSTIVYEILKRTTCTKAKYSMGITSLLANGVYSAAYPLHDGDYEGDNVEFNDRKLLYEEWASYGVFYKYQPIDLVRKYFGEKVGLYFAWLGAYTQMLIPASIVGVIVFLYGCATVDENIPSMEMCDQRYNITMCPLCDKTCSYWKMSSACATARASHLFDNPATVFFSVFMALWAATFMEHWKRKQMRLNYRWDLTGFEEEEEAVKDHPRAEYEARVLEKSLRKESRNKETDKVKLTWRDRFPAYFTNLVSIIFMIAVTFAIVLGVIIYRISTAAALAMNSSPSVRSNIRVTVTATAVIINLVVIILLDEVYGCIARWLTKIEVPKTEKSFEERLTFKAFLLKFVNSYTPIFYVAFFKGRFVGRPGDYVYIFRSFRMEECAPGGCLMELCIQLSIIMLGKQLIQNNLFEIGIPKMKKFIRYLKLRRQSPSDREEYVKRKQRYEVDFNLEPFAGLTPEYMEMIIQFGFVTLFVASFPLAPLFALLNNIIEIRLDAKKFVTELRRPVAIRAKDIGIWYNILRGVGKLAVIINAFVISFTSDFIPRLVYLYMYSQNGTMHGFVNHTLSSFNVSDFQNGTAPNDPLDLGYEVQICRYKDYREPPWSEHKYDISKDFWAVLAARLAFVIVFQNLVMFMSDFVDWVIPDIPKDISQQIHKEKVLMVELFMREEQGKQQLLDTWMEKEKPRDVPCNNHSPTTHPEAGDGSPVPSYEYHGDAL
aSyn 5UTR inh – 5' untranslated region of α-synuclein, MLPCN primary screen; inhibition, % (tested at 7.5 µM); alpha-synuclein 5'UTR reporter, inhibitor activity; actives 0.82% (n = 300,000); in the data active = inhibition above about 60%;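 note: H4 neuroglioblastoma cells stably carrying SNCA 5'UTR luciferase fusion; 0% = DMSO wells and 100% = positive control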
697 NFkB inh – inhibitors of the PMA/ionomycin-induced NF-kB reporter in 697 B cells; 697 B-cell NF-kB luciferase reporter, 16 h; inhibition, % at 4 µM; actives 0.33% (n = 330,000); AID 435022; in the data active = inhibition above about 35%
Jurkat NFkB inh – lowers PMA/ionomycin-induced NF-kB signal in Jurkat cells; PMA/ionomycin-induced NF-kB luciferase reporter, luminescence; inhibition, % at 4 µM; actives 0.53% (n = 330,000); AID 435003; in the data active = inhibition above about 50%
ANO1 activ – activates or potentiates the mouse TMEM16A chloride channel | B-score at 10 µM | Q8BHY3 | actives 0.3% (n = 340,000) | HEK293 TMEM16A/YFP-H148Q/I152L, iodide quench fluorescence; hits give low values | AID 623877;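 active = fluorescence-ratio B-score plate-corrected deviation score at least 3 library SD below zero, with starting fluorescence score within 5 deviations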;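 note: channel opened by trigger with iodide after compound preincubation; score built on the fluorescence ratio of max minus min over baseline; more negative score means more quench and so TMEM16A activation or potentiation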
KLF5 inhibitor – kruppel-like factor 5 inhibition; DLD-1 KLF5 promoter-luciferase reporter, luminescence; inhibition, % at 5 µM; actives 0.23% (n = 290,000); AID 1700;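 active = inhibition above a per-plate limit of that plate's mean compound inhibition plus 3 SD, cut at about 60% in these data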;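 note: 0% = DMSO wells and 100% = LY294002 at 200 µM; higher means less KLF5 promoter-driven luciferase light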
Jurkat NFkB conf – lowers PMA/ionomycin-induced NF-kB signal in Jurkat cells. actives 27% (n = 2,700). Jurkat NF-kB luciferase, 16 h. shares compounds with Jurkat NFkB inh. AID 435020. inhibition, % at 4 µM;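 active = inhibition reaching about 45% at 4 µM in either replicate, limit read from the data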;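 note: plate controls were PMA/ionomycin stimulated DMSO wells for no effect and unstimulated DMSO wells for full effect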
697 NFkB conf – inhibitors of the PMA/ionomycin-induced NF-kB reporter in 697 B cells, retest; inhibition, % at 4 µM; shares compounds with 697 NFkB inh; actives 35% (n = 2,000); 697 B-cell NF-kB luciferase, 16 h; in the data active = inhibition mostly above about 28%, no sharp cut-off; inactive = mostly below about 22%
An asterisk follows results filed as active; i = inactive; ? = inconclusive; . = no result given. A selection: hits, their analogues and other compounds. The true share with any hit is near 2.5%.

SMILES	TMEM16A inh	aSyn 5UTR inh	697 NFkB inh	Jurkat NFkB inh	ANO1 activ	KLF5 inhibitor	Jurkat NFkB conf	697 NFkB conf
Cc1ccc(C(=O)Nc2ccc(-c3csc(C)n3)cc2)cc1	i	-138	-81	-122	i	-126	.	.
CCCN1CNC(=S)N(c2ccc(C(=O)OCC)cc2)C1	i	-2	-23	-4	i	3	.	.
Cc1ccc2cc3cc(C(=O)N4CCCCC4C)oc3nc2c1 (configuration not stated)	i	-200	-329	-210	i	-109	-160	-290
CC(C)(C)c1ccc(NC(=O)c2ccsc2)cc1	i	-52	-324	-180	i	-79	-166	-368
O=C(CN1CCCCCC1)NN(Cc1ccccc1)c1ccccc1	i	2	16	16	i	13	.	.
Cc1ccc(C(=O)Nc2sc(C)c(-c3ccccc3)c2C(N)=O)cc1[N+](=O)[O-]	i	-81	-415	-20	i	-5	.	-99
O=C(Nc1ccc2nsnc2c1)c1ccc2c(c1)OCO2	i	.	-159	-166	i	-135	-72	.
Cc1nc(Nc2ccccc2)sc1-c1ccccc1	i	-44	-303	-164	i	-110	-82	-151
CN=c1scc(C)n1/N=C/c1ccc2c(c1)OCO2	i	35	-273	-131	i	-103	.	-262
Cc1ccc(/C=N/Nc2nc3ccccc3s2)o1	i	-24	-414	-187	i	-40	-76	-240
COC(=O)CSc1nc2ccc(C)cc2cc1C#N	i	-72	-153	-180	i	-18	-111	.
Cc1ccc2nc(NC(=O)CCCC(=O)O)sc2c1	i	102*	71*	55*	i	9	69*	76*
CC(=O)Nc1c(C(=O)O)ccc(C)c1OCc1ccccc1	.	.	.	.	i	.	.	.
CCOC(=O)C1(CCOc2ccccc2)CCN(Cc2ccc3nonc3c2)CC1	i	17	-30	12	i	-14	.	.
CCN1/C(=C/c2ccc3cccc(C)c3[n+]2CC)Sc2ccccc21	i	-134	102*	92*	i	32	77*	87*
CCCCOc1ccccc1NC(=O)Cn1c(-c2nonc2N)nc2ccccc21	i	124*	35*	59*	i	19	30	-56
Cc1cc(C(=O)Cn2nnc3ccccc3c2=O)c(C)n1-c1ccccc1F	i	?	i	-118	i	-26	.	i
NC(=O)c1ccccc1N/C=C/C(=O)c1cccs1	i	-48	-128	-82	i	6	.	.
Cc1nn(Cc2c(Cl)cccc2Cl)c(C)c1NC(=O)c1cc(C(C)C)on1	i	23	-470	-55	i	29	.	i
N#Cc1c(NC(=O)CSc2ncn[nH]2)sc2c1CCCC2	i	84*	62*	52*	i	6	47	47*
CC(=O)Nc1ccccc1OCC(=O)c1cc(C)n(Cc2cccs2)c1C	100*	-150	96*	56*	i	-51	58*	65*
COc1ccc2sc(NC(=O)c3ccco3)nc2c1	i	22	-281	-89	i	37	.	-238
C=CCN=c1scc(-c2ccccc2)n1/N=C/c1ccccn1	i	-68	i	-199	i	-67	-89	i
Cc1cc(-c2cc(C(=O)NCc3ccccc3)on2)nc(S(C)(=O)=O)n1	i	-23	51*	52*	i	.	34	42*
CCOC(=O)c1c(N)sc(C(=O)Nc2ccc3c(c2)OCO3)c1C	i	50	-258	-90	i	18	.	-265
CCOC(=O)N1CCN(c2nc(-c3ccccc3)c3ccccc3n2)CC1	i	5	13	-3	i	-13	.	.
